Assay outcomes (PubChem)
aSyn 5UTR act = Activators working through SNCA 5'UTR binding (MLPCN). alpha-synuclein 5'UTR reporter, activators screen. activity score, % (tested at 7.5 µM), hits read low. hit rate 7.1% among 300,000; in the data active = activity score below about -60%
Each line names hits and unclear results; the compound was inactive in the other large screens. Only a sample is shown.

COc1ccc2nc(NCc3ccccc3)[nH]c2c1	aSyn 5UTR act -80.0
Cc1cc(NC(=O)c2oc3ccccc3c2C)ccc1-n1cnnn1	aSyn 5UTR act -123.6
CC(=O)c1cccc(NC(=O)c2ccc(-c3ccccc3[N+](=O)[O-])o2)c1	aSyn 5UTR act -238.5
COc1cccc(CNc2cc(C)ccn2)c1O	aSyn 5UTR act -94
CN1CCC(C2(O)c3ccccc3CCc3ccccc32)CC1	aSyn 5UTR act -62
CCOc1ccc(NC(=O)c2ccccn2)cc1	none
O=c1/c(=C/c2ccc([N+](=O)[O-])cc2)sc2n1CCCN=2	aSyn 5UTR act -173
O=C(NCCc1ccccc1)c1nccc2ccccc12	aSyn 5UTR act -111.1
CSc1nc2nccc(/C=C\c3ccccc3)n2n1	aSyn 5UTR act -88.9
O=C(Nc1ccc(-c2cn3ccsc3n2)cc1)C1CC1	aSyn 5UTR act -159.2
Cc1nc(NCc2ccco2)c2c(C)c(C)sc2n1	aSyn 5UTR act -177
O=c1c2ccccc2sn1-c1ccccc1	aSyn 5UTR act -115.1
CCC1S/C(=N/C(=O)NC2CCCCC2)NC1=O (stereo unspecified)	aSyn 5UTR act -86
CCCCN=C1NN=C(c2cc3ccccc3o2)CS1	aSyn 5UTR act -106
Clc1ccc(CONc2ncnc3nonc23)c(Cl)c1	aSyn 5UTR act -124
CCOC(=O)CCSc1nc(C)c2cc(OC)ccc2n1	aSyn 5UTR act -123
CC(=C/c1ccccc1)/C=N/NC(=O)c1cccs1	aSyn 5UTR act -90
Cc1ccc(C(=O)C(C)OC(=O)c2ccccc2[N+](=O)[O-])cc1 (stereo unspecified)	aSyn 5UTR act -158
CC(=O)Nc1ccc2nc(N)sc2c1	aSyn 5UTR act -107
CC(=O)c1cccc(NC(=S)Nc2cccc3ccccc23)c1	aSyn 5UTR act -80
O=C(Nc1ccc([N+](=O)[O-])cc1)Nc1ccon1	none
c1ccn2c(SCc3cn4ccsc4n3)nnc2c1	aSyn 5UTR act -166
C/C(=N\OC(=O)NC1CCCCC1)c1sc(-c2ccccc2)nc1C	aSyn 5UTR act -115
CCOC(=O)c1cnn(-c2cc(Oc3ccccc3)ncn2)c1N	aSyn 5UTR act -101
Cn1ccsc1=NC(=O)c1ccc(OC(F)(F)F)cc1	aSyn 5UTR act -77
Nc1c(-c2ccccc2)cnn1-c1ccc(C(=O)O)cc1	aSyn 5UTR act -130.5
COc1ccc(N2CCN(Cc3cc(=O)oc4cc(-c5ccccc5)c(O)cc34)CC2)cc1	none
O=C(CSc1ncnc2nc[nH]c12)c1ccccc1	aSyn 5UTR act -87
Cn1c(SCc2ccccc2)nnc1-c1cccs1	aSyn 5UTR act -147
COc1cc(C=O)ccc1OCCSc1ccc(C)cc1	aSyn 5UTR act -129
Fc1ccc(NC(=S)Nc2nccs2)cc1	aSyn 5UTR act -128.3
O=C(Nc1ccc2nsnc2c1)N1CCCCCC1	aSyn 5UTR act -98.0
Cc1ccsc1/C=N/Nc1ccc(F)cc1F	aSyn 5UTR act -176
COCc1nc(-c2ccc(-c3ccc(OC)cc3)nc2OC)no1	aSyn 5UTR act -123
CCCCN=Cc1sc2ccc(OCC)cc2c1O	aSyn 5UTR act -73
c1ccc(C[n+]2csc3ccccc32)cc1	aSyn 5UTR act -71
c1ccc(COc2ccc(OCCCN3CCCC3)cc2)cc1	none
Cc1ccc(C(=O)NCCn2cc(SCC(=O)Nc3cc(C)on3)c3ccccc32)cc1	aSyn 5UTR act -78
Cc1oc(C(C)(C)C)cc1C(=O)Nc1ccc2c(c1)OCO2	aSyn 5UTR act -87
O=C(NCCc1ccccc1)c1cccc([N+](=O)[O-])c1	aSyn 5UTR act -77
CCCn1c(NCc2cccc(OC)c2O)nc2ccccc21	aSyn 5UTR act -82
Cc1ccccc1OCC(=O)Nc1cccc(N(C)S(C)(=O)=O)c1	aSyn 5UTR act -62
CCCCNC(=O)Nc1ccc(C2SCCS2)cc1	aSyn 5UTR act -91.5
Cn1c(O)c(C=Nc2ccc(Br)cc2)sc1=O	aSyn 5UTR act -173
CCN(CC)C(=O)c1ccc2c(c1[N+](=O)[O-])C(=O)c1ccccc1C2=O	aSyn 5UTR act -93
O=C(Nc1ccccc1)c1ccc(CSc2ccccn2)cc1	aSyn 5UTR act -102.2
COC(=O)c1ccc(CO/N=C2\CCCc3nonc32)cc1	aSyn 5UTR act -122
CCc1nnc(NC(=O)c2ccc3c(c2)C(=O)N(C(C)(C)C)C3=O)s1	aSyn 5UTR act -145.0
CC(=O)Nc1ccc(Nc2ncnc3c2cnn3-c2ccccc2)cc1	aSyn 5UTR act -110
COc1cc(/C=C(/C(=O)c2cccs2)c2nc3ccccc3[nH]2)ccc1O	aSyn 5UTR act -86
CC(C)/C(=N/Nc1ccccc1[N+](=O)[O-])c1ccccc1	aSyn 5UTR act -86
Cc1cccc(/C(N)=N/OC(=O)c2ccco2)c1	aSyn 5UTR act -109
O=c1[nH]c(-c2ccccn2)nc2sc(-c3ccccc3)cc12	aSyn 5UTR act -90.9
CC1(C)CC(=O)C2=C(C1)Nc1ccccc1N=C2	aSyn 5UTR act -162.9
COc1ccc(-c2cn3cc(C(=O)NN)ccc3n2)cc1	aSyn 5UTR act -92
O=c1c(Cl)c(N/N=C/c2ccc(Cl)cc2)cnn1-c1ccccc1	aSyn 5UTR act -85
O=C(N/N=C/c1ccccc1Cl)c1n[nH]c2c1CCCC2	none
CCN(Cc1ccccc1)S(=O)(=O)c1ccc(C(=O)Nc2nnc(-c3ccccc3OC)o2)cc1	none
CC1(C)Cc2c(sc3nc(-c4cccs4)n(N)c(=O)c23)CO1	aSyn 5UTR act -116
Cc1cccc(-n2c(N)cc(=O)[nH]c2=S)c1	aSyn 5UTR act -214.5
Cc1ccc(-c2noc(CN3CCC(C(N)=O)CC3)n2)cc1	aSyn 5UTR act -86.0
S=C(Nc1ccc(Br)cc1)NC1CCCCC1	aSyn 5UTR act -119
O=C(N/N=C/c1ccsc1)c1c[nH]c2ccccc12	aSyn 5UTR act -126
NNc1nc2c(F)cc(F)cc2s1	aSyn 5UTR act -164
CC(=O)Oc1ccc(C(=O)Nc2nnc(C)s2)cc1	aSyn 5UTR act -63
CCNC(=O)O/N=C(\C)c1sc(-c2ccc(Cl)cc2)nc1C	aSyn 5UTR act -77
CCN(CC)CCOC(=O)C(Cc1ccco1)Cc1cccc2ccccc12 (stereo unspecified)	none
O=C(c1ccc2oc(CCc3ccccc3)nc2c1)N1CCC(O)CC1	aSyn 5UTR act -73
Cc1cccc(NC(=O)CN2C(=O)N/C(=C\c3ccc(N4CCOCC4)cc3)C2=O)c1	aSyn 5UTR act -100
Cc1cc(C(=O)CSc2nnc(N)s2)c(C)n1C1CC1	aSyn 5UTR act -88.1
COc1cc2c(cc1NC(=O)CSc1ccccn1)oc1ccccc12	aSyn 5UTR act -280.7
O=C(NCc1cccnc1)c1cc(-c2cccs2)on1	aSyn 5UTR act -91.7
O=C(O)c1ccc2nc(-c3ccccc3)c(-c3ccccc3)nc2c1	aSyn 5UTR act -93
O=C(NCc1ccccc1)C(=O)NCC1COc2ccccc2O1 (stereo unspecified)	aSyn 5UTR act -145
CC1Oc2ccccc2C=C1/C=C1/SC(N2CCOCC2)=NC1=O (stereo unspecified)	aSyn 5UTR act -107.7
O=C(NCC1CCCCC1)c1cc2ccccc2cc1O	aSyn 5UTR act -109
CCOc1ccc(NC(=O)c2ccccc2-c2ccccc2C(=O)O)cc1	aSyn 5UTR act -62.8
CC(=O)Nc1cccc(C(=O)N/N=C/c2ccccc2F)c1	aSyn 5UTR act -109.0
CN(C)c1ccc(C(=O)c2ccccc2C(=O)O)cc1[N+](=O)[O-]	aSyn 5UTR act -77
CCOC(=O)c1cnc2c(ccc3ccccc32)c1N	aSyn 5UTR act -126
